ChEMBL document CHEMBL5724796, “Tm Shift (DSF) assay results for EUbOPEN Chemogenomics Library” (2024)
Residues, ends and D or L forms follow the SMILES beside them. *: point of attachment. Cbz = O=C(OCc1ccccc1)*; CH2F = FC*

How the values were obtained:
Conditions in all cases: Compound concentration 20.0 uM
[1] = target: Tyrosine-protein kinase ABL1 (Homo sapiens) (UniProt P00519)
[2] = target: Bromodomain-containing protein 4 (Homo sapiens) (UniProt O60885)
[3] = target: Cyclin-dependent kinase 2 (Homo sapiens) (UniProt P24941)
[4] = target: Casein kinase I isoform delta (Homo sapiens) (UniProt P48730)
[5] = target: Glycogen synthase kinase-3 beta (Homo sapiens) (UniProt P49841)
[6] = target: Mitogen-activated protein kinase 1 (Homo sapiens) (UniProt P28482)
[7] = target: T1, Aurora kinase A (Homo sapiens) (UniProt O14965)
T1 sequence (whole entry): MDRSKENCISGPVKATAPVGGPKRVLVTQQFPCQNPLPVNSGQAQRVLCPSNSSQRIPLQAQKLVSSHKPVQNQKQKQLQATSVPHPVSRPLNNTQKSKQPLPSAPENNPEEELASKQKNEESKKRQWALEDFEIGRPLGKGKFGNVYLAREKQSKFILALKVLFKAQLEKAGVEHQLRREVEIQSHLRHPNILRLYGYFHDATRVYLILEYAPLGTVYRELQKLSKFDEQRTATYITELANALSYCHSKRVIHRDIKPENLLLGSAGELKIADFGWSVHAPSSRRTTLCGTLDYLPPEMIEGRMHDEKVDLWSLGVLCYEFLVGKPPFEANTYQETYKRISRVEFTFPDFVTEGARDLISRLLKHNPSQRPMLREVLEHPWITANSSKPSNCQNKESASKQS

[8] = target: T2, Transcription intermediary factor 1-alpha (Homo sapiens) (UniProt O15164)
T2 sequence (whole entry): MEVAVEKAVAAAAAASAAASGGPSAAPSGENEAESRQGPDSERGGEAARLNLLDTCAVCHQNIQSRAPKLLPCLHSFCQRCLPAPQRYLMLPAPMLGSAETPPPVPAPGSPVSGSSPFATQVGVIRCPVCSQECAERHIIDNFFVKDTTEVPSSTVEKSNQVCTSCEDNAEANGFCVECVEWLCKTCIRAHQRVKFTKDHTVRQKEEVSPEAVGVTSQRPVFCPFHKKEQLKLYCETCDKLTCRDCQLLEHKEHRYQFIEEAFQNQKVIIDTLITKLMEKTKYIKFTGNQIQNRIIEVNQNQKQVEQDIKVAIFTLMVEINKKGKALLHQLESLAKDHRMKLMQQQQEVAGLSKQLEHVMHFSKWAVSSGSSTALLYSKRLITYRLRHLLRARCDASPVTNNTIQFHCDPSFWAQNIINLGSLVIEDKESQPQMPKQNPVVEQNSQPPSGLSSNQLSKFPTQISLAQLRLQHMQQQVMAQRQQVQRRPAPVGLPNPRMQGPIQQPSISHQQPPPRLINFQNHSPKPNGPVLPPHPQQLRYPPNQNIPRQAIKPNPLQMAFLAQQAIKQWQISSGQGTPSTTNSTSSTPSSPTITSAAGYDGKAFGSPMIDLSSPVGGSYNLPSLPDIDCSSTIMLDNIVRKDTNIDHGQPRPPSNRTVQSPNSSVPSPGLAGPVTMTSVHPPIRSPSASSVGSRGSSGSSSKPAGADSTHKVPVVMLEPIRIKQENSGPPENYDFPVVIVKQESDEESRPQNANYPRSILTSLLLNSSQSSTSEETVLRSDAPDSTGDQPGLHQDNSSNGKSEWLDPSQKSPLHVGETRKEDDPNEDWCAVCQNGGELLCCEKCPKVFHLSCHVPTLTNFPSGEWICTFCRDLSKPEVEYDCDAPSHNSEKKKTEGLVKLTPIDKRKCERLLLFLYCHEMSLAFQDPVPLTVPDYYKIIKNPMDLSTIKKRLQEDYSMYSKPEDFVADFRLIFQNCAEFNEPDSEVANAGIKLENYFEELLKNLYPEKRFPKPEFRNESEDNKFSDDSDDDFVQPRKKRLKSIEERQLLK

Chain of Tyrosine-protein kinase ABL1 (Homo sapiens) (P00519 whole entry): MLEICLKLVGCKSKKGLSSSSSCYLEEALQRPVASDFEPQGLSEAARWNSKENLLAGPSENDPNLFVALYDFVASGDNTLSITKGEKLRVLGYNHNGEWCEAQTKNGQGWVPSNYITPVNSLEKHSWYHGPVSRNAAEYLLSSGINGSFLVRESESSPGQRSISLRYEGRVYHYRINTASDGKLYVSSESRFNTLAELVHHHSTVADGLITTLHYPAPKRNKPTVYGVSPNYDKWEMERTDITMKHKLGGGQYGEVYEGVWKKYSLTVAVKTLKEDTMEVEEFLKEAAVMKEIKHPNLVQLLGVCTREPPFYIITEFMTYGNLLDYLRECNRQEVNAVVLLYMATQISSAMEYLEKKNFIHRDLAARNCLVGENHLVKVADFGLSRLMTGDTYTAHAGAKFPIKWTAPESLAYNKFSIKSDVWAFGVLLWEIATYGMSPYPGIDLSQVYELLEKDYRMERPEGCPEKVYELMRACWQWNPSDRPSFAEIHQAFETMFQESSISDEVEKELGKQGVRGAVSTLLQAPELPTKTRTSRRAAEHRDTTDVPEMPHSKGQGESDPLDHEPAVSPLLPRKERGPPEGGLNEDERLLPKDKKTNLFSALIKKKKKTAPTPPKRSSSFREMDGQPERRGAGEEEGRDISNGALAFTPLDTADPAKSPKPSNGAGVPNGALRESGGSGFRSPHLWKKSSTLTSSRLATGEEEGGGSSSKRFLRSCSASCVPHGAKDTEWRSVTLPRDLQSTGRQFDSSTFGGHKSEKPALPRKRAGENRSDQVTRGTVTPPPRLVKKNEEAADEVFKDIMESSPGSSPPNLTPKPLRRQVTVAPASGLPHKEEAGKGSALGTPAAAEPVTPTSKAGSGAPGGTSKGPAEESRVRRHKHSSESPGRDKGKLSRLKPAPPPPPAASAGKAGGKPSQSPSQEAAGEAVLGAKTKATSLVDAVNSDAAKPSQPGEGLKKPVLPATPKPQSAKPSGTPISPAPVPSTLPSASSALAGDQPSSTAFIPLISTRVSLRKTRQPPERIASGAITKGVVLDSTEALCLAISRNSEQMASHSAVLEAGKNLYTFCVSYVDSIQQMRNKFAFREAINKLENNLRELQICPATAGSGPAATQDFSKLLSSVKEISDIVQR
Chain of Glycogen synthase kinase-3 beta (Homo sapiens) (P49841 whole entry, looked up): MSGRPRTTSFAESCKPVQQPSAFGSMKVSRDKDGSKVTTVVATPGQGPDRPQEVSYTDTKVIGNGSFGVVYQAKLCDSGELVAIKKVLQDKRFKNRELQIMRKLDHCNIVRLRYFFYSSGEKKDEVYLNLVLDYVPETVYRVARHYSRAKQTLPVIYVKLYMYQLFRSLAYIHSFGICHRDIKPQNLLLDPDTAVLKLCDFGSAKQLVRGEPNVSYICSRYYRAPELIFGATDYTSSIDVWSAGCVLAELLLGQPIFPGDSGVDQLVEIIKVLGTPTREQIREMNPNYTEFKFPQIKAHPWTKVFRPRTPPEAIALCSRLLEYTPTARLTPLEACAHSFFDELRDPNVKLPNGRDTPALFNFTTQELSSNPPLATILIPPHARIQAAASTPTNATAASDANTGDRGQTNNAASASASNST
Chain of Casein kinase I isoform delta (Homo sapiens) (P48730 whole entry, looked up, canonical isoform): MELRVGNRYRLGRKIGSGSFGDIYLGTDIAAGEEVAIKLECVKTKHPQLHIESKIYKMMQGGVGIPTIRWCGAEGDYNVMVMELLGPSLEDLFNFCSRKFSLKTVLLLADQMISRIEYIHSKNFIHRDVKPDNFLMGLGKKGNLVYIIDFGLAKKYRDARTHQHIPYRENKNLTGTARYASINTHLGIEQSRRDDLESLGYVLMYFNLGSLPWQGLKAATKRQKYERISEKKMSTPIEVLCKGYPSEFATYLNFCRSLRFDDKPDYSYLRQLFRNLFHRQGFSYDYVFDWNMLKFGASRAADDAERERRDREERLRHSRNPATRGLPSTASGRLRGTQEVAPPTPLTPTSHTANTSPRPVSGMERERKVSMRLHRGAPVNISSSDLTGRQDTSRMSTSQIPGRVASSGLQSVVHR
Chain of Mitogen-activated protein kinase 1 (Homo sapiens) (P28482 whole entry): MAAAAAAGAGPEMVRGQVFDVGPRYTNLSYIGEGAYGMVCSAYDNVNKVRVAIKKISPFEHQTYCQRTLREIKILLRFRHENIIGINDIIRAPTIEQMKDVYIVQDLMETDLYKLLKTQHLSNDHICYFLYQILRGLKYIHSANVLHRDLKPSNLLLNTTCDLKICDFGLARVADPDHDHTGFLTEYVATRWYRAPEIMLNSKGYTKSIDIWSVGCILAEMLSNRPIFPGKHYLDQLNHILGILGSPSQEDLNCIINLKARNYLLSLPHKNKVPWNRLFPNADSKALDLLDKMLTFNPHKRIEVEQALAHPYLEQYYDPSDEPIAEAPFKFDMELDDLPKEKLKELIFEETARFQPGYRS

| Structure (SMILES) | ΔTm [1] [°C] | ΔTm [2] [°C] | ΔTm [3] [°C] | ΔTm [4] [°C] | ΔTm [5] [°C] | ΔTm [6] [°C] | ΔTm [7] [°C] | ΔTm [8] [°C] |
| --- | --- | --- | --- | --- | --- | --- | --- | --- |
| CCc1c(C#N)c(S[C@@H](C(N)=O)c2ccccc2)nc(N(C)C)c1C#N | 0.6 | -2.37 | 0.24 | -0.69 | 0.35 | 0.45 | -2.54 | 0.58 |
| CC#CCn1c(N2CCC[C@@H](N)C2)nc2c1c(=O)n(Cc1nc(C)c3ccccc3n1)c(=O)n2C | -0.11 | 0.18 | -0.01 | -0.33 | -0.82 | 0.06 | -0.13 | -0.79 |
| COc1ccccc1C(=O)Nc1cc2c(cc1N1CCCCC1)n(C)c(=O)n2C | 0.35 | -2.11 | 0.1 | 0.01 | 0.08 | 0.17 | -1.43 | -0.76 |
| CC(=O)N[C@@H](Cc1ccc(O)cc1)C(=O)N[C@H](C(=O)N[C@@H](C)C(=O)N[C@@H](CC(=O)O)C(=O)CCl)C(C)C | 0.08 | -2.91 | -0.27 | 0.22 | -1.19 | -0.01 | -1.19 | -1.17 |
| CNCCN(C)Cc1cn[nH]c1-c1ccc(OC2CC(OCCC3CCOCC3)C2)cc1 (stereo not given) | 0.66 | -1.82 | 0.43 | 0.19 | -0.94 | 0.05 | -0.58 | -1.33 |
| CC(C)N(C[C@H]1O[C@@H](n2cnc3c(N)ncnc32)[C@H](O)[C@@H]1O)[C@H]1C[C@@H](CCc2nc3cc(C(C)(C)C)ccc3[nH]2)C1 | 0.52 | -1.59 | 0.63 | 0.57 | -0.47 | -0.02 | 0.32 | -0.97 |
| N[C@](CCCCB(O)O)(CCN1CCCCC1)C(=O)O | 0.12 | 2.02 | 1.3 | -0.19 | -0.19 | 0.26 | -1.26 | 0.59 |
| COC(=O)[C@H]1[C@H]2C[C@@H]3c4[nH]c5cc(OC)ccc5c4CCN3C[C@H]2C[C@@H](OC(=O)c2cc(OC)c(OC)c(OC)c2)[C@@H]1OC | 0.21 | -0.12 | 0.11 | -0.26 | -0.54 | 0.12 | -0.63 | -0.4 |
| Nc1ncnc2c1c(I)cn2[C@@H]1O[C@H](CO)[C@@H](O)[C@H]1O | 2.62 | -1.63 | 5.37 | 6.51 | 3.65 | 1.9 | 1.18 | 0.89 |
| O=C(NC(Cc1ccccc1)C(=O)NC(Cc1ccccc1)C(=O)CF)OCc1ccccc1 (stereo not drawn) (Cbz-Phe-Phe-CH2F; configuration not given here) | 0.45 | -0.83 | 0.11 | -0.3 | 0.04 | 0.22 | -2.32 | 1.22 |
| CC(C)C(=O)SCCCCCCC(=O)Nc1nc(-c2ccccc2)cs1 | 0.63 | -1.46 | 0.18 | 0.04 | 1.11 | -0.16 | -0.57 | -0.48 |
| C[C@@H](Nc1nc2c(cnn2C2CCCC2)c(=O)[nH]1)C(=O)N1CC[C@H](F)C1 | 0.58 | -2.88 | 0.63 | -0.33 | 1.37 | 0.07 | -2 | 0.97 |
| COc1ccc2nc3[nH]nc(C)c3c(NCCOCCO)c2c1 | 0.63 | -1.31 | 0.26 | 0.76 | 2.8 | -0.01 | 0.31 | -0.59 |
| CC(=O)N[C@@H](CC(C)C)C(=O)N[C@@H](CCC(=O)O)C(=O)N[C@@H](Cc1cnc[nH]1)C(=O)N[C@H](C=O)CC(=O)O (Ac-LEHD-aldehyde) | 0.07 | -2.66 | 0.05 | 0.09 | -0.79 | -0.4 | -1.34 | -0.81 |
| COc1cc(O)cc(CN2CCc3c(cc(Cn4ccn(C)c4=N)cc3-c3ccc(F)cc3C)C2=O)c1 | 0.41 | -3.72 | -0.56 | -0.83 | -0.55 | 0.04 | -2.93 | -1.53 |
| CC(C)(C)OC(=O)Nc1ccc(-c2cc(C(=O)NCCCCCCC(=O)NO)no2)cc1 | -1.36 | 0 | -1.64 | -3.22 | 0 | 0 | -4.92 | -2.07 |
| CCC(=O)N[C@H]1CC[C@@H](C(=O)N(C)c2ccc(-c3nc4ccccc4o3)cc2)C1 | 0.54 | 0.67 | -0.03 | 0.1 | -0.48 | -0.17 | -0.05 | -0.29 |
| O=c1[nH][nH]c(=O)c2cc(OCC3CCCCC3)ccc12 | 2.06 | -1.15 | 1.01 | -0.01 | 2.16 | 0.61 | -0.19 | 1.88 |
| Cc1n[nH]c(C)c1Cc1sc2c(c1C(=O)N1C[C@H](O)CO1)c(=O)n(C)c(=O)n2CC(C)C | 0.44 | -2.67 | 0.95 | -0.14 | -0.85 | 0.11 | -1.57 | 0.69 |
| O=C(NCCCCCCCCNC(=O)C(Cl)Cl)C(Cl)Cl | 0.05 | -2.38 | -0.1 | -0.18 | -1.79 | -0.02 | -1.73 | 1.02 |
